Not all results are given here.
aSyn 5UTR act: Activators working through SNCA 5'UTR binding (MLPCN) | alpha-synuclein 5'UTR reporter, activators screen | actives 7.1% (n = 300,000) | activity score, % (tested at 7.5 µM), hits read low; in the data active means activity score below about -60%
Numbers stand for hits; . = inactive.

SMILES | aSyn 5UTR act
O=C(Nc1cc(Cl)ccc1-n1cncn1)c1ccc([N+](=O)[O-])o1 | -69.9
Cc1nc(-c2ccc(Cl)cc2)sc1C1(C)CC(c2cccc(F)c2)=NO1 (configuration not stated) | -67
O=c1oc(-c2ccccc2)cc(Cl)c1Cl | -198
O=C(Cc1ccccc1)Nc1ccc(CN2CCOCC2)cc1 | -87
COc1cc(/C=N/NC(=O)c2cc(C)oc2C)ccc1OCc1ccccc1 | -101.6
Cc1ccc(-c2nc3ccccc3o2)cc1NC(=S)NC(=O)c1cccs1 | -74.6
CC(C)(C)c1csc(N/N=C/c2cccnc2)n1 | -173
O=[N+]([O-])c1ccc(-c2cn3c(n2)SCC3)cc1 | -80.5
O=[N+]([O-])c1ccc(NNC(=S)Nc2ccc(F)cc2)cc1 | -157
COc1cccc(NC(=O)COc2ccccc2C(N)=O)c1 | -75
CC(=O)c1cc(NC(=O)c2ccc(C)cc2)c(=O)oc1C | -116.7
CCOC(=O)c1cnc(SCc2ccc(C)cc2)nc1N | -179.4
CCC(=O)Nc1nnc(/C=C/c2ccc(OC)cc2)s1 | -141
Cc1[nH]n(-c2ccccc2)c(=O)c1/C=N/Nc1nncc(-c2ccccc2)n1 | .
Nc1c(C(=O)Nc2ccc3c(c2)OCCO3)nnn1Cc1ccc(F)cc1 | -179
COC(=O)c1ccc(-c2ccc(/C=N/N3C(=O)C4C5C=CC(C6CC56)C4C3=O)o2)cc1 (configuration not stated) | -100
Clc1ccc(-c2csc(N3CCC(c4ccccc4)C3)n2)cc1 (configuration not stated) | -225.9
CCOc1ccc(C(=O)Cc2cc(OC)c(OC)cc2[N+](=O)[O-])cc1 | -80.5
COC(=O)COc1ccc(Cl)cc1C1Nc2ccccc2C(=O)N1c1ccc(OC)cc1 (configuration not stated) | -88
Cn1c(=O)[nH]c2cc3ccccc3cc21 | .
Cc1ccc2c(c1)COc1c3ccc(C(=O)N[C@@H](CO)C(C)C)cc3nn1-2 | -144
Cc1ccc(C(=O)NCCC(=O)N2CCCC2)cc1 | -146
O=C(Nc1ccc(Br)cc1)c1ccc2c(c1)OCO2 | -174
CCN=c1scc(-c2ccc(F)cc2)n1/N=C/c1ccccn1 | -73
NCCCn1c(C(=O)c2cc(Cl)c(N)c(Cl)c2)c2ccc([N+](=O)[O-])cc2[n+]1[O-] | .
SMILES | aSyn 5UTR act
CCOC(=O)c1[nH]cnc1N=Nc1c(O)ccc2ccccc12 | .
CSc1ccccc1-c1nc(-c2ccncc2)no1 | -195
O=C(NNC(=O)c1ccccc1OCc1ccc(F)cc1)c1ccccc1O | .
Cc1ccnc(NC(=O)c2cccc(OC(F)F)c2)n1 | -77
Cn1cccc1C1C=C(c2ccc(C(C)(C)C)cc2)Nc2ncnn21 (configuration not stated) | -114.5
COc1cc(C=O)ccc1OCCSc1ccc(C)cc1 | -129
CCOc1ccc2[nH]c3c(NCC(C)C)ncnc3c2c1 | -99
O=C(Nc1ccccc1)Nc1ccccn1 | -126
COc1ccc(/C=C/C(=O)Nc2cc(=O)n(C)c(=O)n2C)cc1 | -104
CC(C)(C)c1ccc(-c2nc(NCc3cccnc3)c3ccccc3n2)cc1 | -96.3
Cc1noc(C)c1COc1ccc(C(=O)Nc2ncccc2O)cc1 | -66.6
CCC(C)c1ccc(N(C(=O)c2ccco2)C(C(=O)NC2CCCC2)c2cccnc2)cc1 (configuration not stated) | -115
COC(=O)C(C(=O)OC)c1ccc(NC(=O)c2cccc(Cl)c2)cc1 | -89.9
Cc1cc(C(=O)CN2CCC(C)CC2)c(C)n1-c1ccc(F)cc1 | -97.3
Cc1ccc2oc(=O)c(/C=C(\O)c3ccccc3)nc2c1 | -79.2
COc1ccc(NC(=O)Nc2ccc3c(c2)OCO3)c(C)c1 | -81
CN(C)c1ccc(-n2cc3c(=O)n(C)c(=O)n(C)c3c2)cc1 | -198.2
O=C(CCc1nc2ccccc2s1)OCC(=O)c1ccccc1 | -99.9
COc1ccc(C(=O)/C=C/Nc2ccc([N+](=O)[O-])cc2)cc1 | -106.4
COC(=O)c1c(NC(=O)c2ccc(C)o2)sc2c1CCCCC2 | -184
O=C(CCNc1cc(Cl)cc(Cl)c1)c1cccs1 | -93.5
O=C(/C=C/Nc1cccc([N+](=O)[O-])c1)c1cccs1 | -279
COc1ccc(NC(=O)c2c(NC(=O)CCC(=O)O)sc(-c3ccccc3)c2C)cc1 | -76
O=C(N/N=C/c1cc([N+](=O)[O-])ccc1Cl)c1cnccn1 | .
O=C1/C(=C/Nc2cccc([N+](=O)[O-])c2)CCc2ccccc21 | -186.3
SMILES | aSyn 5UTR act
CCc1ccc(C(=O)Cn2ccsc2=N)cc1 | -102
COc1ccc(NC(=O)n2ncc3cc(Cl)ccc32)cc1OC | -142
Cn1c(NCc2ccccc2O)nc2ccccc21 | -272
CC(C)SCCCCOc1ccc2ccccc2c1 | -112
CC(C)(C)c1ccc(N2C(=O)Cc3c2nc(N)c(C#N)c3N)cc1 | -109
Cc1ccc(OCc2ccc(C(=O)Nc3nccs3)o2)cc1C | -110.2
O=[N+]([O-])c1cccc(/C=N/Nc2nccnc2Cl)c1 | -147
COc1cccc(/C=C2\CCC(C3CCCC3)C2=O)c1 (configuration not stated) | -99
COc1cc(/C=C(/C(=O)c2cccs2)c2nc3ccccc3[nH]2)cc(OC)c1O | -224
CCOc1cc2nc(-c3ccc(OC)c(OC)c3)nc(NCCCN3CCOCC3)c2cc1OC | -64.8
Cc1occc1-c1nnc(-c2cc([N+](=O)[O-])cc([N+](=O)[O-])c2)o1 | -133
COc1ccc(C(=O)CC(=O)C(=O)Nc2ccc(C)c(C)c2)cc1 | -63.4
CSc1ccc(/C=C(/NC(=O)c2ccccc2)C(=O)N2CCN(C)CC2)cc1 | -146.9
c1ccc2nc(SCc3cn4ccccc4n3)cnc2c1 | -66
CC(C)c1ccc(OCc2ccc(C(=O)N3CCCC3)o2)cc1 | -144.1
O=c1[nH]c(/C(Cl)=C/c2cc(Cl)ccc2O)nc2cc(Cl)ccc12 | -89.7
Cc1nn(-c2ccc(N3CCCCC3)nn2)c(C)c1CCC(=O)Nc1cc(F)ccc1F | -65
Cc1ccc(C2/C(=C(/O)c3cnn(-c4ccccc4)c3C)C(=O)C(=O)N2CCN2CCOCC2)o1 (configuration not stated) | -121
CCOC(=O)c1ccc(N/C=C\C(=O)c2cccc(OC)c2)cc1 | -131.3
COc1ccc(/C=N/NC(=O)c2ccc[nH]2)cc1 | -147
Nc1cccc2c1C(=O)N(C(=O)/C=C/c1cccc(Br)c1)C2=O | -160
O=C(NCC1CCCO1)c1ccc(-c2ccccc2Cl)o1 (configuration not stated) | -115
Cc1ccc(C(=O)Nc2cccc(Oc3ccccc3)c2)o1 | -125.7
CCc1cc(C(=O)NNC(=S)Nc2cccc(C)c2)cs1 | -130
O=C(Nc1ccc(Cc2ccncc2)cc1)C1CCC(N2C(=O)C3C4C=CC(C5CC45)C3C2=O)CC1 (configuration not stated) | -62.4
SMILES | aSyn 5UTR act
COc1ccc(COc2ccsc2C(=O)Nc2ccc(Cl)c(Cl)c2)cc1 | -68
Cc1ccc(OCCn2nc3ccccc3n2)c(C)c1 | -90
Cc1ccc(-c2nn(-c3ccccc3)cc2/C=N/n2c(-c3ccncc3)n[nH]c2=S)cc1 | -86
Cc1nn(-c2ccccc2)c(C)c1/C=N/NC(=O)CSc1nnc(SCc2ccccc2Cl)s1 | -71.3
CCOC(=O)c1c(C)[nH]c(N=Nc2ccccc2Cl)c1C | -119.0
CN1CCN(CC(=O)N(C)c2nc(-c3ccccc3)cs2)CC1 | -150
CCCCOC(=O)Nc1ccc2c(C)cc(=O)oc2c1 | -145
COc1cccc(NC(=O)c2ccco2)c1 | -115.6
Cc1ccnc(SCC(=O)c2cccs2)n1 | -95
COc1cccc(C(=O)COc2ccc3c(C)cc(=O)oc3c2)c1 | -106
O=C(Nc1ccccc1Cl)c1ccccc1 | -87
COC(=O)c1ccccc1NC(=O)COC(=O)c1ccccc1N=Nc1ccc(N(C)C)cc1 | -80
Cc1cc(NC(=O)C2CCCCC2)ncc1NC(=O)c1ccccn1 | -73
Oc1cc(NCc2cccnc2)ccc1-c1nc2ccccc2o1 | -100.0
CC1CN/C(=C\C(=O)c2ccccc2)C(=O)N1 (configuration not stated) | -110

Assay outcomes (PubChem)
